# Unmarked numbers belong to inactive results. Inconclusive results are not listed. Entries that show only a call come without a potency. Activity calls are given as the source filed them. Unless noted, the call rests on the fitted dose curve; in most records, active means well fitted curve in the direction sought with a large enough effect in the repeat runs; inconclusive means weak or mixed curves; inactive means no such curve, though single readings can be large; an effect the other way counts as inactive or inconclusive.
# Assays:
# [1] = qHTS assay to test for compound auto fluorescence at 535 nm (green) in HEK293 cells (AID 720680)
# [2] = qHTS assay to test for compound auto fluorescence at 460 nm (blue) in HEK293 cell free culture (AID 720681)
# Procedure, shortened: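 Blue fluorescence (Ex 405/Em 460 nm, triamterene-equivalent) was read immediately after pin transfer of compound or DMSO into medium (DMEM, 10% FBS) without cells.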
# [3] = qHTS assay to test for compound auto fluorescence at 535 nm (green) in HEK293 cell free culture (AID 720682)
# Procedure, shortened: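 Cell-free medium (DMEM, 10% FBS) receives compound or DMSO by pintool. Plate read directly at Ex 485/Em 535 nm. Signal converted to fluorescein equivalency.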
# [4] = qHTS assay to test for compound auto fluorescence at 590 nm (red) in HEK293 cell free culture (AID 720683)
# Procedure, shortened: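 Red-channel autofluorescence of compounds in culture medium (DMEM, 10% FBS), no cells, measured at 540/590 nm. Rose Bengal sodium is the reference fluorophore for equivalence.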
# [5] = qHTS assay to test for compound auto fluorescence at 590 nm (red) in HepG2 cell free culture (AID 720684)
# Procedure, shortened: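 No cells present: MEM + 10% FBS only. Compound pinned in, red label read (540/590 nm). Activity = fluorescence equivalent to Rose Bengal sodium.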
# [6] = qHTS assay to test for compound auto fluorescence at 460 nm (blue) in HepG2 cell free culture (AID 720685)
# Procedure, shortened: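 Cell-free plates of MEM plus 10% FBS received 23 nL compound or DMSO vehicle; blue-channel (405/460 nm) intensity scored against triamterene as reference fluorophore.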
# [7] = qHTS assay to test for compound auto fluorescence at 535 nm (green) in HepG2 cell free culture (AID 720686)
# [8] = qHTS assay to test for compound auto fluorescence at 460 nm (blue) in HepG2 cells (AID 720687)
# Procedure, shortened: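 Blue-channel autofluorescence (Ex/Em 405/460 nm, triamterene-equivalent) was measured after 1 hr compound exposure at 37 C, 5% CO2. Cells were HepG2, plated overnight at 37 C in MEM plus 10% FBS.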
# [9] = biological target: Glucocorticoid receptor (Homo sapiens) (UniProt P04150); test: qHTS assay to identify small molecule agonists of the glucocorticoid receptor (GR) signaling pathway (AID 720691; active means well fitted activation curve with a large enough effect in the signal ratio in the repeat runs, not every such curve was filed as active; the % refers to the signal ratio)
# Procedure, shortened: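 Cells: GR-bla HeLa, endogenous GR with stably integrated GRE-beta-lactamase reporter. Treatment 18 h, 37 C, compounds delivered in DMSO. Detection via LiveBLAzer B/G FRET substrate, 2 h RT, fluorescence intensity.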
# [10] = biological target: Glucocorticoid receptor (Homo sapiens) (UniProt P04150); test: qHTS assay to identify small molecule antagonists of the glucocorticoid receptor (GR) signaling pathway (AID 720692; active means well fitted inhibition curve with a large enough effect in the signal ratio in the repeat runs, not every such curve was filed as active; the % refers to the signal ratio)
# Procedure, shortened: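 Quantitative HTS in antagonist format: HeLa cells expressing endogenous GR and a stably integrated GRE-bla reporter, stimulated with 5 nM dexamethasone (final) alongside test compounds for 18 h.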
# [11] = qHTS assay to identify small molecule antagonists of the glucocorticoid receptor (GR) signaling pathway - cell viability counter screen (AID 720693); further: nearly all actives have a fitted effect of over 55% in size
# [12] = qHTS assay for identifying genotoxic compounds that show differential cytotoxicity against isogenic chicken DT40 cell lines with known DNA damage response pathways - wild type cell line (AID 743012); further: nearly all actives have a fitted effect of over 60% in size; further: potency means the concentration at half of the fitted maximal effect
# Procedure, shortened: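 Luminescent ATP viability signal (CellTiter-Glo, 30 min RT) recorded after wild type DT40 cells were incubated with compounds for 40 h at 37 C/5% CO2.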
# [13] = qHTS assay for identifying genotoxic compounds that show differential cytotoxicity against isogenic chicken DT40 cell lines with known DNA damage response pathways - Rev3 mutant cell line (AID 743014); further: nearly all actives have a fitted effect of over 55% in size; further: potency means the concentration at half of the fitted maximal effect
# [14] = qHTS assay for identifying genotoxic compounds that show differential cytotoxicity against isogenic chicken DT40 cell lines with known DNA damage response pathways - Rad54/Ku70 mutant cell line (AID 743015); further: nearly all actives have a fitted effect of over 60% in size; further: potency means the concentration at half of the fitted maximal effect
# [15] = qHTS assay to identify small molecule antagonists of the androgen receptor (AR) signaling pathway - cell viability counter screen (AID 743033; further: nearly all actives have a fitted effect of over 45% in size)
# [16] = biological target: Androgen receptor (Homo sapiens) (UniProt P10275); test: qHTS assay to identify small molecule agonists of the androgen receptor (AR) signaling pathway (AID 743036; active means well fitted activation curve with a large enough effect in the signal ratio in the repeat runs, with a control signal flat, not every such curve was filed as active; the % refers to the signal ratio)
# Procedure, shortened: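 AR-bla HEK293 cells, 2,000/well; 4 h preincubation 37C/5% CO2; compound (DMSO) 16 h at 37C; LiveBLAzer B/G FRET substrate 2 h RT; fluorescence intensity read-out.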
# [17] = biological target: Androgen receptor (Homo sapiens) (UniProt P10275); test: qHTS assay to identify small molecule agonists of the androgen receptor (AR) signaling pathway using the MDA cell line (AID 743040; further: nearly all actives have a fitted effect of over 20% in size)
# Procedure, shortened: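 Stable MMTV-luciferase reporter in MDA-kb2 cells; note the promoter carries GR as well as AR response elements. 16 h compound treatment, 37C, 0% CO2; ONE-Glo luminescence endpoint.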
# [18] = qHTS assay to identify small molecule antagonists of the androgen receptor (AR) signaling pathway using the MDA cell line - cell viability counter screen (AID 743041; further: nearly all actives have a fitted effect of over 45% in size)
# Procedure, shortened: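 Using the breast carcinoma line MDA-kb2 AR-luc, test chemicals were co-incubated with R1881 for 16 h; CellTiter-Fluor reagent, added at 15.5 h, provided a fluorescence measure of live cells.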
# [19] = biological target: Androgen receptor (Homo sapiens) (UniProt P10275); test: qHTS assay to identify small molecule antagonists of the androgen receptor (AR) signaling pathway using the MDA cell line (AID 743042; further: nearly all actives have a fitted effect of over 55% in size)
# Procedure, shortened: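 Antagonist mode: compounds plus R1881 agonist added to MDA-kb2 AR-luc cells, incubated 16 h at 37C. Luciferase reporter luminescence quantified, with multiplexed CellTiter-Fluor readout for cell viability.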
# [20] = biological target: Androgen receptor (Homo sapiens) (UniProt P10275); test: qHTS assay to identify small molecule antagonists of the androgen receptor (AR) signaling pathway (AID 743035; active means well fitted inhibition curve with a large enough effect in the signal ratio in the repeat runs, not every such curve was filed as active; the % refers to the signal ratio)
# Procedure, shortened: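 Quantitative HTS of the Tox21 10K library used HEK293 AR-UAS-bla cells stimulated with R1881 alongside compound for 16 h at 37C, followed by beta-lactamase FRET detection (LiveBLAzer B/G, 2 h, RT).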
# Sequence of Androgen receptor (Homo sapiens) (P10275 whole entry, looked up): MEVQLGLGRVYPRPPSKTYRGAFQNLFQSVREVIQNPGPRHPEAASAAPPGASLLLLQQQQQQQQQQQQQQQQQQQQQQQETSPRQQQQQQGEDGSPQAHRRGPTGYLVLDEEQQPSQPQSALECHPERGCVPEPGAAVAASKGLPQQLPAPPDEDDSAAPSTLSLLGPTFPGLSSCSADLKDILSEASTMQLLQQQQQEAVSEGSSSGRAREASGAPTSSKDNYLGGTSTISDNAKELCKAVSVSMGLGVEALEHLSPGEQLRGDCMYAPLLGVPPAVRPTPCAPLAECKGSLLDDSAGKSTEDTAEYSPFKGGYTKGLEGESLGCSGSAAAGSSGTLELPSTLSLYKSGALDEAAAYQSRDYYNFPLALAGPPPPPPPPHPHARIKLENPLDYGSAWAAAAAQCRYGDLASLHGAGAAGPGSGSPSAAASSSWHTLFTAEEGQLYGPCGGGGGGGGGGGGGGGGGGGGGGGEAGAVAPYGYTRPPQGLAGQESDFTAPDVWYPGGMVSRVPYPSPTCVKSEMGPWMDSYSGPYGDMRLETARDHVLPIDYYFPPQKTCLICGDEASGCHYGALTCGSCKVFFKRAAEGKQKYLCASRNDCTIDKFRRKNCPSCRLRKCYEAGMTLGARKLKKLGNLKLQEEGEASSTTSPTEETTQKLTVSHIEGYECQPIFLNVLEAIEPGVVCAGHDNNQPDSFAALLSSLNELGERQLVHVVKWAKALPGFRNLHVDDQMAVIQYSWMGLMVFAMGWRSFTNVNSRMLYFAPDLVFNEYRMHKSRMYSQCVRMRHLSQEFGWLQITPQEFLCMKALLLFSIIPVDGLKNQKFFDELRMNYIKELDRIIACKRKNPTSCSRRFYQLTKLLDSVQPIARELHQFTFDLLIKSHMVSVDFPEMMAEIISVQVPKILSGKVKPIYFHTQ
# Sequence of Glucocorticoid receptor (Homo sapiens) (P04150 whole entry, looked up): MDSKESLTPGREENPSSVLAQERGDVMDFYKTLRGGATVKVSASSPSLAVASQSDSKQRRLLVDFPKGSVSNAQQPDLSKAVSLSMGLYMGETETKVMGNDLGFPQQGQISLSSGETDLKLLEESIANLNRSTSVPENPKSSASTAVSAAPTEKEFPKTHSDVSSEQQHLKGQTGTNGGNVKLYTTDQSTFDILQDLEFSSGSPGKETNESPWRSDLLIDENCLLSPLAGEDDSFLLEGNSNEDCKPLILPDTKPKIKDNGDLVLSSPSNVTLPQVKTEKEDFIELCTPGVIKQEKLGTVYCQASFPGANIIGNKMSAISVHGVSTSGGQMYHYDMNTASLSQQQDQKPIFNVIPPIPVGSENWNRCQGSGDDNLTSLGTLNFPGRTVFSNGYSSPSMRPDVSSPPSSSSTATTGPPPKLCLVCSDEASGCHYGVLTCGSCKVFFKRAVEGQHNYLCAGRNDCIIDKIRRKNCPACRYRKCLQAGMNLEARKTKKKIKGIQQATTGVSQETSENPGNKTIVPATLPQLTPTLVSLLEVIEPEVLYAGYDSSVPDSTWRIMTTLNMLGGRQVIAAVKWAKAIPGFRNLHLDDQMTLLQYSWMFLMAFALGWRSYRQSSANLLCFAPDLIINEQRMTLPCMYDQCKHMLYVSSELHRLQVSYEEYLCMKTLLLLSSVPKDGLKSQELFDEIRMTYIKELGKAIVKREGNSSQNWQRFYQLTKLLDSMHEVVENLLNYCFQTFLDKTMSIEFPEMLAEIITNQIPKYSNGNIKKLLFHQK
smiles,measurement,setting,value
CCOc1ccc2c(c1)C(C)CC(C)(C)N2 (stereo unspecified),outcome,[1],inactive
same,Potency,[2],inactive
same,outcome,[3],inactive
same,outcome,[4],inactive
same,outcome,[5],inactive
same,outcome,[6],inactive
same,outcome,[7],inactive
same,outcome,[8],inactive
same,Potency,[9],inactive
same,Potency,[10],inactive
same,Potency,[11],inactive
same,Potency,[12],27.3 µM (active)
same,Potency,[13],54.5 µM (active)
same,Potency,[14],48.6 µM (active)
same,Potency,[15],inactive
same,outcome,[16],inactive
same,outcome,[17],inactive
same,Potency,[18],inactive
same,Potency,[19],inactive
CCCCC(CC)COCCC#N (stereo unspecified),outcome,[1],inactive
same,Potency,[2],inactive
same,outcome,[3],inactive
same,outcome,[4],inactive
same,outcome,[5],inactive
same,outcome,[6],inactive
same,outcome,[7],inactive
same,outcome,[8],inactive
same,Potency,[9],inactive
same,Potency,[10],inactive
same,Potency,[11],inactive
same,Potency,[12],inactive
same,Potency,[13],inactive
same,Potency,[14],inactive
same,Potency,[15],inactive
CCC[Si](OC)(OC)OC,outcome,[1],inactive
same,Potency,[2],inactive
same,outcome,[3],inactive
same,outcome,[4],inactive
same,outcome,[5],inactive
same,outcome,[6],inactive
same,outcome,[7],inactive
same,outcome,[8],inactive
same,Potency,[9],inactive
same,Potency,[10],inactive
same,Potency,[11],inactive
same,Potency,[12],inactive
same,Potency,[14],inactive
same,Potency,[15],inactive
same,outcome,[16],inactive
same,outcome,[17],inactive
same,Potency,[19],inactive
O=C(O)c1cccc(C(=O)O)c1C(=O)O,outcome,[1],inactive
same,Potency,[2],inactive
same,outcome,[3],inactive
same,outcome,[4],inactive
same,outcome,[5],inactive
same,outcome,[6],inactive
same,outcome,[7],inactive
same,outcome,[8],inactive
same,Potency,[9],inactive
same,Potency,[10],inactive
same,Potency,[11],inactive
same,Potency,[12],inactive
same,Potency,[13],inactive
same,Potency,[14],inactive
same,Potency,[15],inactive
same,Potency,[20],inactive
same,outcome,[16],inactive
same,outcome,[17],inactive
same,Potency,[18],inactive
same,Potency,[19],inactive
CC/C=C\CCO,outcome,[1],inactive
same,Potency,[2],inactive
same,outcome,[3],inactive
same,outcome,[4],inactive
same,outcome,[5],inactive
same,outcome,[6],inactive
same,outcome,[7],inactive
same,outcome,[8],inactive
same,Potency,[9],inactive
same,Potency,[10],inactive
same,Potency,[11],inactive
same,Potency,[13],inactive
same,Potency,[14],inactive
same,Potency,[15],inactive
same,Potency,[18],inactive
Cc1cccc(C)c1NC(=O)CN1CCCC1,outcome,[1],inactive
same,Potency,[2],inactive
same,outcome,[3],inactive
same,outcome,[4],inactive
same,outcome,[5],inactive
same,outcome,[6],inactive
same,outcome,[7],inactive
same,outcome,[8],inactive
same,Potency,[9],inactive
same,Potency,[10],inactive
same,Potency,[12],inactive
same,Potency,[13],inactive
same,Potency,[14],inactive
same,Potency,[15],inactive
same,Potency,[18],inactive
FC1(F)C(F)(F)C(F)(F)C2(F)C(F)(C1(F)F)C(F)(F)C(F)(F)C1(F)C(F)(F)C(F)(F)C(F)(F)C(F)(F)C12F (stereo unspecified),outcome,[1],inactive
same,Potency,[2],inactive
same,outcome,[3],inactive
same,outcome,[4],inactive
same,outcome,[5],inactive
same,outcome,[6],inactive
same,outcome,[7],inactive
same,outcome,[8],inactive
same,Potency,[9],inactive
same,Potency,[11],inactive
same,Potency,[12],inactive
same,Potency,[13],inactive
same,Potency,[14],inactive
same,Potency,[15],inactive
CC(CN=Cc1ccccc1O)N=Cc1ccccc1O (stereo unspecified),outcome,[1],inactive
same,Potency,[2],inactive
same,outcome,[3],inactive
same,outcome,[4],inactive
same,outcome,[5],inactive
same,outcome,[6],inactive
same,outcome,[7],inactive
same,outcome,[8],inactive
same,Potency,[9],inactive
same,Potency,[11],inactive
same,Potency,[12],inactive
same,Potency,[14],inactive
same,Potency,[15],inactive
same,Potency,[18],inactive
Cc1c(Cl)cccc1[N+](=O)[O-],outcome,[1],inactive
same,Potency,[2],inactive
same,outcome,[3],inactive
same,outcome,[4],inactive
same,outcome,[5],inactive
same,outcome,[6],inactive
same,outcome,[7],inactive
same,outcome,[8],inactive
same,Potency,[9],inactive
same,Potency,[10],inactive
same,Potency,[12],inactive
same,Potency,[13],inactive
same,Potency,[14],inactive
same,Potency,[15],inactive
same,Potency,[18],inactive
O=C(OCCOCCOCCOC(=O)c1ccccc1)c1ccccc1,outcome,[1],inactive
same,Potency,[2],inactive
same,outcome,[3],inactive
same,outcome,[4],inactive
same,outcome,[5],inactive
same,outcome,[6],inactive
same,outcome,[7],inactive
same,outcome,[8],inactive
same,Potency,[9],inactive
same,Potency,[10],inactive
same,Potency,[11],inactive
same,Potency,[15],inactive
same,Potency,[18],inactive
Nc1ccc(F)cc1F,outcome,[1],inactive
same,Potency,[2],inactive
same,outcome,[3],inactive
same,outcome,[4],inactive
same,outcome,[5],inactive
same,outcome,[6],inactive
same,outcome,[7],inactive
same,outcome,[8],inactive
same,Potency,[9],inactive
same,Potency,[10],inactive
same,Potency,[12],inactive
same,Potency,[13],inactive
same,Potency,[14],inactive
same,Potency,[15],inactive
same,Potency,[20],inactive
same,outcome,[16],inactive
same,outcome,[17],inactive
same,Potency,[18],inactive
same,Potency,[19],inactive
Nc1ccc(C(=O)Oc2ccccc2)c(O)c1,outcome,[1],inactive
same,Potency,[2],inactive
same,outcome,[3],inactive
same,outcome,[4],inactive
same,outcome,[5],inactive
same,outcome,[6],inactive
same,outcome,[7],inactive
same,outcome,[8],inactive
same,Potency,[9],inactive
same,Potency,[10],inactive
same,Potency,[12],29.8 µM (active)
same,Potency,[14],29.8 µM (active)
same,Potency,[15],inactive
same,Potency,[18],inactive
CS(C)=O,outcome,[1],inactive
same,Potency,[2],inactive
same,outcome,[3],inactive
same,outcome,[4],inactive
same,outcome,[5],inactive
same,outcome,[6],inactive
same,outcome,[7],inactive
same,outcome,[8],inactive
same,Potency,[9],inactive
same,Potency,[10],inactive
same,Potency,[11],inactive
same,Potency,[15],inactive
same,Potency,[18],inactive
Clc1ccccc1-c1nc(-c2ccncc2)no1,outcome,[1],inactive
same,Potency,[2],inactive
same,outcome,[3],inactive
same,outcome,[4],inactive
same,outcome,[5],inactive
same,outcome,[6],inactive
same,outcome,[7],inactive
same,outcome,[8],inactive
same,Potency,[9],inactive
same,Potency,[11],inactive
same,Potency,[13],inactive
same,Potency,[15],inactive
CCN(CCCCOC(=O)c1ccc(OC)c(OC)c1)C(C)Cc1ccc(OC)cc1 (stereo unspecified),"fluorescence, % of fluorescein",[1],0.0099% [at 18.6 µM]
same,"fluorescence, % of fluorescent control",[2],0.0098% [at 18.6 µM]
same,activity change,[3],0.0553% [at 18.6 µM]
same,"fluorescence, % of fluorescent control",[4],-0.0979% [at 18.6 µM]
same,"fluorescence, % of Rose Bengal",[5],0.006% [at 18.6 µM]
same,"fluorescence, % of fluorescent control",[6],0.0055% [at 18.6 µM]
same,"fluorescence, % of fluorescein control",[7],0.0076% [at 18.6 µM]
same,"fluorescence, % of fluorescent control",[8],0.0432% [at 18.6 µM]
same,Potency,[9],inactive
same,Potency,[10],inactive
same,Potency,[14],inactive
same,Potency,[15],inactive
same,Potency,[18],inactive
N#Cc1ccc(CC(=O)c2cccc(C(F)(F)F)c2)cc1,outcome,[1],inactive
same,Potency,[2],inactive
same,outcome,[3],inactive
same,outcome,[4],inactive
same,outcome,[5],inactive
same,outcome,[6],inactive
same,outcome,[7],inactive
same,outcome,[8],inactive
same,Potency,[9],inactive
same,Potency,[10],inactive
same,Potency,[11],inactive
same,Potency,[15],inactive
same,Potency,[18],inactive
